Experimental data published in PubChem BioAssay (Tox21).
Records with an inconclusive call do not appear. Active and inactive are the calls of the source. Calls come from the whole dose curve; as a rule, active = well fitted activation curve with a large enough effect in the signal ratio in the repeat runs, with a control signal flat (not every such curve was filed as active); inconclusive = weak or mixed curves, or effect the other way; inactive = no such curve, though single readings can be large or run the other way; the % refers to the signal ratio.

biological target: Androgen receptor (Homo sapiens) (UniProt P10275); assay: qHTS assay to identify small molecule agonists of the androgen receptor (AR) signaling pathway (AID 743036); settings: HEK293 AR-UAS-bla GripTite, beta-lactamase FRET ratio, 16 h; series mostly up to 62.4 µM; activation: at the top concentration
From the text: U.S. Tox21 Program National Center for Advancing Translational Sciences [NCATS] NIH Chemical Genomics Center [NCGC] U.S. Environmental Protection Agency [EPA] National Institutes of Environmental Health Sciences [NIEHS] National Toxicology Program [NTP] U.S. Food and Drug Administration [FDA] Tox21 Assay Overview: Androgen receptor (AR), a nuclear hormone receptor, plays a critical role in AR-dependent prostate cancer and other androgen related diseases. Endocrine disrupting chemicals (EDCs) and their interactions with steroid hormone receptors like AR may cause disruption of normal endocrine function as well as interfere with metabolic homeostasis, reproduction, developmental and behavioral functions. To identify the compounds that activate AR signaling, GeneBLAzer AR-UAS-bla-GripTite cell line (Invitrogen, Carlsbad, CA, USA) containing a beta-lactamase reporter gene under the control of an Upstream Activator Sequence (UAS) stably integrated into HEK293 cells was used to screen the Tox21 10K compound library.
Tox21 Assay Protocol Summary: AR-bla cells were dispensed at 2,000 cells/6 uL/well of assay medium into black wall/clear-bottom 1536-well plates using a Multidrop Combi (ThermoFisher Scientific, Waltham, MA) dispenser. After the assay plates were incubated at 37C and 5% CO2 for 4 h, 23 nL of compounds dissolved in DMSO, positive controls or DMSO only was transferred to the assay plate by a Pintool station (Kalypsys, San Diego, CA). The plates were incubated at 37C and 5% CO2 for 16 h. Then 1 uL of LiveBLAzerTM B/G FRET substrate was added using a Bioraptr Flying Reagent Dispenser (FRD) workstation (Beckman Coulter, Indianapolis, IN, USA). The plates were incubated at room temperature for 2 h, and fluorescence intensity was measured by an Envision plate reader (PerkinElmer, Shelton, CT).
% is set by controls: 0 for no effect and ±100 for the full control effect; potency is the fitted concentration of half-maximal effect.

Sequence of Androgen receptor (Homo sapiens) (P10275 whole entry, looked up): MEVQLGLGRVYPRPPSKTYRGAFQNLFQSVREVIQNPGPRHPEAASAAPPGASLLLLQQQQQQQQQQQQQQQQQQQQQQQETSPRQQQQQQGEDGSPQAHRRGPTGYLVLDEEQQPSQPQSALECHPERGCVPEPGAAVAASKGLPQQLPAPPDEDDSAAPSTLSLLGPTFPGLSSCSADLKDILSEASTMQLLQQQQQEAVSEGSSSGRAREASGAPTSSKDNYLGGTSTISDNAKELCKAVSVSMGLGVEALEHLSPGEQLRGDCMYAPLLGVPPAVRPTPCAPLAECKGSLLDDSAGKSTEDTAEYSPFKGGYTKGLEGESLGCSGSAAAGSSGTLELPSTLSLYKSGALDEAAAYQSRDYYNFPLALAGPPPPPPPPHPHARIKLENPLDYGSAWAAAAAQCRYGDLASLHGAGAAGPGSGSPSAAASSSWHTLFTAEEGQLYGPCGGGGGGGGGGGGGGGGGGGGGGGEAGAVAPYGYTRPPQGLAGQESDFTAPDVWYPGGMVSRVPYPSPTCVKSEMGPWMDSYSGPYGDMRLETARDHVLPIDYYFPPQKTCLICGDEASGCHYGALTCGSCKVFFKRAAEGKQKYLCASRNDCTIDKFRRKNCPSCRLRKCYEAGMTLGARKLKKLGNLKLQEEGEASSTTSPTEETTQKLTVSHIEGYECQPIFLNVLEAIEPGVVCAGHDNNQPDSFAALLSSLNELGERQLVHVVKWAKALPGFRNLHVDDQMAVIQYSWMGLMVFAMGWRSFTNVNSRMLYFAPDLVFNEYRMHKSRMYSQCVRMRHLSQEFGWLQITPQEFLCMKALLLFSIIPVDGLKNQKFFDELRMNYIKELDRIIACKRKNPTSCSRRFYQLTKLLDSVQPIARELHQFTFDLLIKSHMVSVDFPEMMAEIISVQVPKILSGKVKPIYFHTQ

Row | SMILES | activation | Potency
1 | Cc1cnc(C2=NC(C)(C(C)C)C(=O)N2)c(C(=O)O)c1 (stereo unspecified) | 0.101% (inactive) | 
2 | COc1ccc2c(c1OC)C(=O)O[C@H]2[C@@H]1c2cc3c(cc2CCN1C)OCO3 | -0.194% (inactive) | 
3 | COC(=O)C1(O)c2ccccc2-c2ccccc21 | -8.95% (inactive) | 
4 | O=C(NCNC(=O)NC1C(=O)NC(=O)N1CO)NC1C(=O)NC(=O)N1CO (stereo unspecified) |  | inactive
5 | O=C(N[C@H]1CN2CCC1CC2)c1ccc2c(c1)OCCO2 | 17.1% (inactive) | 
6 | CC(C)(C)NCC(O)c1cc(Cl)c(N)c(C(F)(F)F)c1 (stereo unspecified) | 4.47% (inactive) | 
7 | O=P(OCC(Br)CBr)(OCC(Br)CBr)OCC(Br)CBr (stereo unspecified) |  | inactive
8 | CCCCCBr | -4.23% [at 79.1 µM] (inactive) | 
9 | CN(C1CCCCC1)C1CCCCC1 | 7.05% (inactive) | 
10 | C[N+](C)(C)CC1CO1 (stereo unspecified) | 1.32% (inactive) | 
11 | CC(Cl)C(=O)O (stereo unspecified) | 11.8% [at 79.1 µM] (inactive) | 
12 | O=CC=O |  | inactive
13 | CN1C(=O)CN=C(c2ccccc2)c2cc([N+](=O)[O-])ccc21 | -11.9% (inactive) | 
14 | C[C@]12C=CC3=C4CCC(=O)C=C4CC[C@H]3[C@@H]1CC[C@@H]2O |  | 0.0027 µM (active)
15 | O=C(Cl)OCCOCCOC(=O)Cl | -0.028% (inactive) | 
16 | CCC1(C2=NCCN2)Cc2ccccc2O1 (stereo unspecified) |  | 23.9 µM (active)
17 | CC(C)(C)N(NC(=O)c1ccc(Cl)cc1)C(=O)c1ccccc1 | -1.39% (inactive) | 
18 | CC(=O)NNc1ccccc1 | 9.01% (inactive) | 
19 | Clc1ccc2ccccc2c1 | 0.73% [at 79.1 µM] (inactive) | 
20 | C=C(Cl)Cl | 9.89% [at 79.1 µM] (inactive) | 
21 | CC1(C)[C@H](C(=O)O[C@H](C#N)c2cccc(Oc3ccccc3)c2)[C@@H]1C=C(Br)Br |  | inactive
22 | COCc1cnc(C2=NC(C)(C(C)C)C(=O)N2)c(C(=O)O)c1 (stereo unspecified) | -8.51% (inactive) | 
23 | Nc1c(Br)cc(Br)c2c1C(=O)c1ccccc1C2=O | -13.5% [at 29.2 µM] (inactive) | 
24 | FC(F)OC(F)(F)C(F)Cl (stereo unspecified) |  | inactive
25 | CN(C)N | 14.3% (inactive) | 
26 | NP(N)(=O)NC(=O)c1ccc(F)cc1 | 12.3% (inactive) | 
